# Experimental data published in PMC5540273 (PLoS ONE, 2017).
# “And” between values parts separate entries of the source, which are not always exact repeats. Equal values may be shown once. Read-outs that look alike come from different tables or passages of the source.
# Experiments:
# CDKL2 = conditions: concentration: 1 μM, replicates: in singlicate, n = 1
# CDKL3 = conditions: concentration: 1 μM, replicates: in singlicate, n = 1
# CDKL5 = conditions: concentration: 1 μM, replicates: in singlicate, n = 1
# CHEK1 = conditions: concentration: 1 μM, replicates: in singlicate, n = 1
# CHEK2 = conditions: concentration: 1 μM, replicates: in singlicate; n = 1
# CIT = conditions: concentration: 1 μM, replicates: in singlicate, n = 1
# CLK1 = conditions: concentration: 1 μM, replicates: in singlicate, n = 1
# CLK2 = conditions: concentration: 1 μM, replicates: in singlicate, n = 1
# CLK3 = conditions: concentration: 1 μM, replicates: in singlicate, n = 1
# CLK4 = conditions: concentration: 1 μM, replicates: in singlicate, n = 1
# 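Further: KINOMEscan kinase panel screen.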
Structure (SMILES),%Inh (CDKL2) [%],%Inh (CDKL3) [%],%Inh (CDKL5) [%],%Inh (CHEK1) [%],%Inh (CHEK2) [%],%Inh (CIT) [%],%Inh (CLK1) [%],%Inh (CLK2) [%],%Inh (CLK3) [%],%Inh (CLK4) [%],%Inh (CDKL2; 1 µM),%Inh (CDKL3; 1 µM),%Inh (CDKL5; 1 µM),%Inh (CHEK1; 1 µM),%Inh (CIT; 1 µM),%Inh (CLK1; 1 µM),%Inh (CLK2; 1 µM),%Inh (CLK3; 1 µM),%Inh (CLK4; 1 µM)
Cl.O=S(=O)(c1cccc(F)c1)c1ccc(Nc2ncnc3cc(Br)sc23)cc1Cl [GSK306886],19,0,0,0,0,23,23,0,0,0,–,–,–,–,–,–,–,–,–
COc1ccc(NC(=O)c2ccc(-c3cc(-c4nnc(C)o4)ccc3C)cc2)cc1 [GW595885],13,0,0,0,0,22,17,0,94.8,20,–,–,–,–,–,–,–,–,–
COC(=O)c1cccc(NC(=O)NCCNc2ccnc(Nc3ccc(F)cc3)n2)c1 [GSK1379883],5,0,0,0,5,35,15,0,14,42,–,–,–,–,–,–,–,–,–
Cc1cccc(-c2nc(Nc3ccc4[nH]nnc4c3)c3ccccc3n2)n1 [GW867587],25,0,0,0,0,15,0,0,0,0,–,–,–,–,–,–,–,–,–
CCc1nc(-c2cccc(C)c2)c(-c2ccnc(NC(=O)c3ccccc3)c2)s1,0,0,10,0,34,42,0,0,0,16,–,–,–,–,–,–,–,–,–
Nc1nc(-c2cccnc2)c(-c2ccnc3ccccc23)s1 [GW684083],20,0,0,0,11,45,14,0,100,38,–,–,–,–,–,–,–,–,–
FC(F)(F)c1cc(Nc2nccc(-c3c(-c4ccc(Cl)cc4)nn4ncccc34)n2)ccc1Cl [GW829351],28,0,0,0,4,17,0,22,0,0,–,–,–,–,–,–,–,–,–
CC(C)N1CCC(n2cnc(-c3ccc(F)cc3)c2-c2ccnc(N)n2)CC1 [SB-223132],13,9,0,0,0,69,5,0,10,0,–,–,–,–,–,–,–,–,–
Fc1cccc(COc2ccc(Nc3ncnc4sc(-c5ccc[nH]5)cc34)cc2Cl)c1 [GW707818],14,0,0,7,21,27,29,8,0,100,–,–,–,–,–,–,–,–,–
COc1cc2c(Nc3cccc(NC(=O)c4ccccc4)c3)ncnc2cc1OCCCN1CCOCC1 [GSK223810],3,0,0,0,0,29,10,10,0,16,–,–,–,–,–,–,–,–,–
COc1ccc(-c2nc3n(c2-c2ccncc2)CCC3)cc1 [SKF-104493],–,–,–,–,0,–,–,–,–,–,0% and 1%,1% and 0%,2% and 0%,0% and 13%,16% and 15%,16% and 11%,0% and 6%,5% and 1%,10% and 0%
Oc1ccc2ncnc(Nc3ccc(OCc4ccccc4)cc3)c2c1 [GI262866],0,0,7,8,23,0,37,0,21,19,–,–,–,–,–,–,–,–,–
Cn1cc(-c2ccc3c(c2)CCN3C(=O)Cc2cccc(C(F)(F)F)c2)c2c(N)ncnc21 [GSK2606414],15,0,0,19,0,11,22,0,0,19,–,–,–,–,–,–,–,–,–
CS(=O)(=O)CCNCc1ccc(-c2ccc3ncnc(Nc4ccc(OCc5ccccc5)c(Cl)c4)c3c2)o1.Cl [GW574783],11,0,0,6,0,23,0,0,0,21,–,–,–,–,–,–,–,–,–
COc1ccc(Nc2nccc(N3CCC(NC(=O)c4cccc(NC(C)=O)c4)C3)n2)cc1 (stereo not shown) [GSK1379732],18,0,0,0,41,43,21,0,0,12,–,–,–,–,–,–,–,–,–
CSc1nn2c(=O)cc(N3CCOCC3)nc2n1Cc1cccc(Cl)c1Cl [GSK2347225],27,0,8,15,0,35,40,0,100,12,–,–,–,–,–,–,–,–,–
O=C(Nc1ccccc1F)NC1CCN(c2ccnc(Nc3ccc(F)cc3)n2)C1 (stereo not shown) [GSK1379722],30,0,0,8,0,2,21,0,24,17,–,–,–,–,–,–,–,–,–

Structure (SMILES),%Inh (CDKL2) [%],%Inh (CDKL3) [%],%Inh (CDKL5) [%],%Inh (CHEK1) [%],%Inh (CHEK2) [%],%Inh (CIT) [%],%Inh (CLK1) [%],%Inh (CLK2) [%],%Inh (CLK3) [%],%Inh (CLK4) [%],%Inh (CDKL2; 1 µM),%Inh (CDKL3; 1 µM),%Inh (CDKL5; 1 µM),%Inh (CHEK1; 1 µM),%Inh (CIT; 1 µM),%Inh (CLK1; 1 µM),%Inh (CLK2; 1 µM),%Inh (CLK3; 1 µM),%Inh (CLK4; 1 µM)
Fc1ccc(Nc2nccc(-c3c(-c4ccc(Cl)cc4)nn4ncccc34)n2)cc1F [GW829058],22,21,23,12,1,0,0,10,10,5,–,–,–,–,–,–,–,–,–
CN1CCC(n2cnc(-c3ccc(F)cc3)c2-c2ccnc(NC3CCNCC3)n2)CC1 [SB-229482],22,3,0,0,39,2,0,0,4,9,–,–,–,–,–,–,–,–,–
Nc1nc(-c2ccc3c(N)n[nH]c3c2)cc(N2CCCCC2)n1 [GSK2228768],0,0,2,0,0,18,29,0,8,19,–,–,–,–,–,–,–,–,–
CCC(CC)(CC)n1cnc2c(N)ncnc21 [SKF-97620],0,0,23,0,0,13,0,0,6,16,–,–,–,–,–,–,–,–,–
OCCOCCn1ccc2ncnc(Nc3ccc(Oc4cccc(Cl)c4)c(Cl)c3)c21,0,5,0,0,0,2,0,0,0,0,–,–,–,–,–,–,–,–,–
COc1ccc(Nc2nccc(N3CCC(NC(=O)Nc4ccc5c(c4)OCO5)C3)n2)cc1 (stereo not shown) [GSK1379745],8,0,0,1,0,0,15,1,9,19,–,–,–,–,–,–,–,–,–
O=C(NCCCN1CCCC1=O)c1cnc(NCc2cc(Cl)ccc2Cl)nc1NC1CCNCC1,0,20,0,0,6,0,0,0,0,0,–,–,–,–,–,–,–,–,–
Cl.c1ccc(Cn2ccc3cc(Nc4ncnc5ccccc45)ccc32)cc1 [GW275568],4,8,0,2,27,5,26,10,59,0,–,–,–,–,–,–,–,–,–
CC(C)(C)OC(=O)NC1CCCN(c2cc(-c3ccc4c(N)n[nH]c4c3)nc(N)n2)C1 (stereo not shown) [GSK2286096],5,0,7,0,0,26,55,27,7,16,–,–,–,–,–,–,–,–,–
Cc1cc(N2CCC(NS(=O)(=O)c3ccc(F)cc3)CC2)nc(Nc2cccc(C#N)c2)n1.O=C(O)C(F)(F)F [GSK1653537],24,0,0,4,0,0,14,0,0,25,–,–,–,–,–,–,–,–,–
NC(=O)c1sc(-n2cnc3ccccc32)cc1OCc1ccccc1F [GSK1024306],22,0,0,0,0,39,37,0,0,42,–,–,–,–,–,–,–,–,–
COc1ccc(-c2oc3ncnc(N)c3c2-c2ccc(OC)cc2)cc1 [SB-589132],2,0,2,0,0,0,29,0,0,0,–,–,–,–,–,–,–,–,–
Cn1ccc2ncnc(Oc3ccc(NC(=O)Nc4cccnc4)c(Cl)c3)c21,3,13,14,0,9,5,0,5,4,32,–,–,–,–,–,–,–,–,–
O=C(c1ccc(-c2cc(-c3c[nH]nc3-c3ccccn3)ccn2)cc1)N1CCCC1 [GW792479],24,3,0,0,0,18,0,8,0,0,–,–,–,–,–,–,–,–,–
CCCc1ccc(S(=O)(=O)NC2CCN(c3ccnc(Nc4ccc(OC)cc4)n3)C2)cc1 (stereo not shown) [GSK1379737],19,0,0,0,15,32,23,0,0,6,–,–,–,–,–,–,–,–,–
O=C(Nc1ccccc1)Nc1ccc(Oc2ccc3nccn3n2)cc1,5,0,0,0,49,3,30,0,0,0,–,–,–,–,–,–,–,–,–
Clc1cccc(-c2nc(Nc3ccncc3)c3ccccc3n2)c1 [GW873004],35,13,3,0,0,57,14,0,35,52,–,–,–,–,–,–,–,–,–
